Records with an inconclusive call do not appear. A number with no mark means an inactive call. Active and inactive are the calls of the source. The call rests on the fitted dose curve; in most records, active means well fitted inhibition curve with a large enough effect; inconclusive means small, poorly fitted or top-dose-only effect; inactive means flat fitted curve, though single readings scatter.

For assay [1], the target named is Calcium and integrin-binding protein 1 (Homo sapiens) (UniProt Q99828). The experiment in a line: Primary qHTS for Identification of Calcium Integrin Binding Protein 1 (CIB1) Competitor (AID 1508620).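 Further: GST tagged CIB1 binding a fluorescein labelled alphaIIb integrin peptide tracer; top concentration of the series differs between compounds.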 An outline of the steps: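 Fluorescence polarization competition: CIB1-GST (1 uM final) preincubated with compound 15 min at room temperature, then FITC-labeled alphaIIb peptide (100 nM final) added for another 15 min. Polarization read at Ex 480/Em 540.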
Sequence of Calcium and integrin-binding protein 1 (Homo sapiens) (Q99828 whole entry, looked up): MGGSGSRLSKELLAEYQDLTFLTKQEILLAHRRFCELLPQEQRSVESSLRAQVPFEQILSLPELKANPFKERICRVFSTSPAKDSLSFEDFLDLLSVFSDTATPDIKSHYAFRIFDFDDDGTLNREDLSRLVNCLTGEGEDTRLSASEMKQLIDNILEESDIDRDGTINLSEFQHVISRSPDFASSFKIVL

Assay [2] in a line: Primary qHTS for inhibitors of nuclear receptor binding SET domain protein 2 (NSD2) in an isogenic RCH-ACV NSD2 p.E1099K mutant (9B) (AID 1645876). Further: nearly all actives have a fitted effect of over 70% in size. Further: potency means the concentration at half of the fitted maximal effect.
On the % scale 0 is the no-effect control and ±100 the full control effect.

Consider `C=C1C[C@@]23CCC4[C@@](C)(CCC[C@@]4(C)C(=O)OC)C2CC[C@@H]1C3` (some centres not stated), for which the Potency entry in assay [1] and in assay [2] was “inactive” in each case.
With `CC1(C)CC2C=C(C(=O)O)C3COC(=O)C(O)(CO)C23C1` (configuration not stated), the Potency entry in assay [1] and in assay [2] was “inactive” throughout.
As for `OC[C@H]1O[C@@H](OC(CCCCc2ccc(O)cc2)CCc2ccc(O)cc2)[C@H](O)[C@@H](O)[C@@H]1O` (some centres not stated), the Potency result in assay [1] and in assay [2] was “inactive” each time.
With `CCOc1ccc2nc(SCCN3CCOCC3)[nH]c2c1`, the Potency entry in assay [1] and in assay [2] was “inactive” each time.
For the compound `COc1ccc(N(C)c2nc(C)nc3ccccc23)cc1`, the Potency result in assay [1] is “inactive”. The Potency in assay [2] was 13.2 nM (active).
On the same counts, the results for `CC[C@]1(O)CC2CN(CCc3c([nH]c4ccccc34)[C@@](C(=O)OC)(c3cc4c(cc3OC)N(C=O)[C@H]3[C@@](O)(C(=O)OC)[C@H](OC(C)=O)[C@]5(CC)C=CCN6CC[C@]43[C@@H]65)C2)C1` (some centres not stated) are “inactive” and 6.4 nM (active).
Take `CC(C)=CCC/C(C)=C/Cc1ccc(O)c(C2OC(=O)c3cc(C(=O)O)cc(O)c32)c1O` (configuration not stated): the Potency entry in assay [1] and in assay [2] was “inactive” throughout.
For the compound `C=C[C@@H]1[C@H](O[C@@H]2O[C@H](CO)[C@@H](O)[C@H](O)[C@H]2O)OC=C(C(=O)O)[C@H]1CCOC(=O)/C=C/c1ccc(O)c(O)c1`, the Potency entry in assay [1] and in assay [2] was “inactive” in each case.
`CC1=CC(=O)CC(C)(C)C1/C=C/C(C)O[C@@H]1O[C@H](CO)[C@@H](O)[C@H](O)[C@H]1O[C@@H]1OC[C@](O)(CO)[C@H]1O` (some centres not stated): the Potency result in assay [1] and in assay [2] was “inactive” each time.
For `COc1cc(C2Oc3c(OC)cc(CCCO)cc3C2CO)ccc1O[C@H]1O[C@H](C)[C@@H](O)[C@H](O)[C@@H]1O` (some centres not stated), the Potency result in assay [1] and in assay [2] was “inactive” throughout.
For `C[C@H]1[C@H](O)O[C@@H]2O[C@@]3(C)CC[C@H]4[C@H](C)CC[C@@H]1[C@@]24OO3`, the Potency entry in assay [1] was “inactive”. For the same compound, in assay [2], the Potency is 1180 nM (active).
Regarding `CO[C@H]1C[C@@H]2CC[C@@H](C)[C@@](O)(O2)C(=O)C(=O)N2CCCC[C@H]2C(=O)O[C@H]([C@H](C)C[C@@H]2CC[C@@H](OP(C)(C)=O)[C@H](OC)C2)CC(=O)[C@H](C)/C=C(\C)[C@@H](O)[C@@H](OC)C(=O)[C@H](C)C[C@H](C)/C=C/C=C/C=C/1C`, the Potency entry in assay [1] is “inactive”. Moreover, the Potency in assay [2] was 11.8 nM (active).
With `C=CC(C)(O)CC[C@H]1C(=C)CCC2[C@](C)(C(=O)O)CCC[C@@]21C` (some centres not stated), the Potency entry in assay [1] and in assay [2] was “inactive” in each case.
On to `C=C(C(=O)O)C1CCC2(C)CCC(O)C(=C)C2C1` (configuration not stated), for which the Potency result in assay [1] and in assay [2] was “inactive” each time.
For `COc1cc(/C=C/C(=O)O[C@H]2[C@H](O)[C@@H](CO)O[C@@]2(CO)O[C@H]2O[C@H](CO)[C@@H](O)[C@H](O)[C@H]2O)ccc1O`, the Potency entry in assay [1] and in assay [2] was “inactive” in each case.
Regarding `C1CCC[C@H]2CCCN3CC[C@@H](CCCCCC[C@@H]4CCCN5CC[C@@H](CC1)O[C@@H]45)O[C@@H]23`, the activity change, negative = inhibition in assay [1] is -0.14% [at 0.247 µM]. Also, the activity change, negative = viability loss in assay [2] is -4.42% [at 0.177 µM].
Regarding `CC(=O)N[C@@H](C(=O)O[C@H]1CCC(C)(C)[C@@H]2CCC3=C(COC3=O)[C@@]12C)C(C)C`, the Potency result in assay [1] and in assay [2] was “inactive” each time.
Turning to `C[C@@H]1O[C@@H](O[C@H]2[C@H](O)[C@@H](O)[C@H](OC3CCC4(C)C5CCC(C)(C(CO)OC6OC(CO)C(O)C(O)C6O)CC5=CCC4C3(C)C)O[C@@H]2CO)[C@H](O)[C@H](O)[C@H]1O` (some centres not stated), the Potency result in assay [1] and in assay [2] was “inactive” each time.
As for `COC(=O)C12CCC(C)C(C)C1C1=CCC3C4(C)CCC(OC(C)=O)C(C)(C)C4CCC3(C)C1(C)CC2` (configuration not stated), the Potency entry in assay [1] and in assay [2] was “inactive” each time.
In the case of `CC(=O)N[C@H]1[C@H](O[C@H]2CC[C@@]3(C)C(CC[C@]4(C)C3CC=C3[C@@H]5CC(C)(C)CC[C@]5(C(=O)OC5OCC(O)C(O)C5O)CC[C@]34C)C2(C)C)O[C@H](COC2OC(C)C(O)C(OC3OC(C)C(O)C(O)C3O)C2O)[C@@H](O)[C@@H]1O` (some centres not stated), the Potency result in assay [1] is “inactive”. In addition, the outcome in assay [2] is “inactive [at 9.23 µM]”.
With `CC1OC(O[C@H]2CC[C@@]3(C)C(CC[C@]4(C)C3CC=C3C5CC(C)(C)CC[C@]5(C(=O)OC5OC(CO)C(OC6OC(COC7OCC(O)C(O)C7O)C(O)C(O)C6O)C(O)C5O)CC[C@]34C)C2(C)C)C(O)C(O)C1OC1OCC(OC2OCC(O)C(O)C2O)C(O)C1O` (some centres not stated), the activity change, negative = inhibition in assay [1] is -11.1% [at 12.4 µM]. Besides, the outcome in assay [2] was “inactive [at 9.23 µM]”.
`C=C(C)C1CCC(C)C12CC(O)C1(C)OC1C2OC(=O)C(N)CCC(=O)O` (configuration not stated): the Potency result in assay [1] and in assay [2] was “inactive” in each case.
`C=CC(C)(O)C(O)CC1C(C)(O)C(O)C(O)C2C(C)(C)CCCC21C` (configuration not stated): the Potency result in assay [1] and in assay [2] was “inactive” throughout.
As to `CCOC(=O)Nc1cc(-c2ccc(C)c(NS(C)(=O)=O)c2)nn2c(C)nnc12`, the Potency entry in assay [1] is “inactive”. Further, the Potency in assay [2] was 728 nM (active).
As for `CC/C=C\CCO[C@@H]1O[C@H](CO)[C@@H](O)[C@H](O)[C@H]1O`, the Potency entry in assay [1] and in assay [2] was “inactive” each time.
For `CC/C=C\CCO[C@@H]1O[C@H](CO[C@@H]2OC[C@H](O)[C@H](O)[C@H]2O)[C@@H](O)[C@H](O)[C@H]1O`, the Potency entry in assay [1] and in assay [2] was “inactive” each time.

(Values after PubChem BioAssay (NCATS).)
